Compounds with a hit are over-represented: about 21% of the library has one in this group of screens.
Pf growth 48h: Primary qHTS for delayed death inhibitors of the malarial parasite plastid, 48 hour incubation; P. falciparum luciferase growth in erythrocytes, 48 h; Potency, µM (doses to about 28.7 µM), inactives show at the top dose activity change, negative = inhibition, most hits filed as inhibitors; actives 5.9% (n = 310,000); AID 504832, 2011; further: potency means the concentration at half of the fitted maximal effect; on the % scale 0 is the no-effect control and ±100 the full control effect
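Growth was read as firefly luciferase luminescence after a 48 h, 37 C, 5% CO2 exposure of compounds to reporter-bearing P. falciparum cultures (0.1% parasitemia, 2% hematocrit final) in Albumax-supplemented RPMI 1640.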
CHX counter: Cycloheximide Counterscreen for Small Molecule Inhibitors of Shiga Toxin. actives 12% (n = 300,000). max response, %. cell reporter, cycloheximide protein synthesis inhibition counterscreen; in the data active means max response mostly above about 13%, no sharp cut-off; inactive means mostly below about 14%; further: read at 38.3 µM for the half of the compounds with a filed dose; 0% is about no effect
Pf growth 96h: Primary qHTS for delayed death inhibitors of the malarial parasite plastid, 96 hour incubation | Potency, µM (series often up to 28.7 µM), for inactives: at the highest dose activity change, negative = inhibition, usual class: inhibitors | P. falciparum luciferase reporter growth, 96 h | actives 6.9% (n = 320,000) | AID 504834, 2011; further: potency means the concentration at half of the fitted maximal effect; on the % scale 0 is the no-effect control and ±100 the full control effect
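Parasite growth measured via integrated firefly luciferase reporter in P. falciparum. Infected erythrocytes at 2% hematocrit, 0.05% parasitemia final were treated 96 hours at 37 C under 5% CO2, and luminescence was read.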
HCV inhibitor: qHTS Assay for Inhibitors of Hepatitis C Virus (HCV) | Huh7.5.1 HCVcc-Cre infection, luciferase reporter, 44 h | Potency, µM (titrated, usually from 41.8 µM), for inactives: at the highest dose activity change, negative = inhibition, most hits filed as inhibitors | actives 3.4% (n = 340,000) | AID 651820, 2012; further: potency means the concentration at half of the fitted maximal effect; on the % scale 0 is the no-effect control and ±100 the full control effect
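Infectious HCV cell culture screen: compound-treated cells (1,000/well, pre-plated 4 h) are infected with HCVcc-Cre at roughly 0.5 moi and grown 44 h. Infection is quantified by luciferase signal after 15 min substrate incubation at room temperature.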
Shiga toxin inh: A qHTS for Small Molecule Inhibitors of Shiga Toxin. actives 9.2% (n = 290,000). inhibition, % at 38.7 µM. AID 2315, 2010. Vero cells, Shiga toxin protein synthesis inhibition reporter; in the data active means inhibition mostly above about 28%, no sharp cut-off; inactive means mostly below about 43%; further: 0% is about no effect
AMA1 RON2 block: qHTS for Inhibitors of AMA1-RON; Towards Development of Antimalarial Drug Lead: Primary Screen | Plasmodium falciparum AMA1 (3D7) - RON2 peptide interaction | AlphaScreen AMA1-biotinylated RON2 peptide binding | Potency, µM (doses to about 58.2 µM), for inactives: at the top dose activity change, negative = inhibition, usual class: inhibitors | actives 0.2% (n = 360,000);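 further: potency means the concentration at half of the fitted maximal effect; 0% = vehicle wells and -100% = peptide control; nearly all actives have a fitted effect of over 45% in size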
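AMA1 (3D7) with his tag at 25 nM final met compounds first, then biotinylated RON2 peptide at 25 nM; detection used donor plus acceptor beads, 10 µg/mL apiece, read by AlphaScreen after 30 min at room temperature.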
Numbers without * were called inactive; i = inactive; ? = inconclusive; . = no result shown; [ ] = another dose, or the depositor's remark. Unless noted, the call rests on the fitted dose curve; in most records, active means well fitted curve in the direction sought with a large enough effect; inconclusive means small, poorly fitted or top-dose-only effect, or another doubt; inactive means no such curve, though single readings can be large; an effect the other way counts as inactive or inconclusive.

SMILES	Pf growth 48h	CHX counter	Pf growth 96h	HCV inhibitor	Shiga toxin inh	AMA1 RON2 block
CCOc1cccc(C(=O)Nc2nc(-c3ccc(S(=O)(=O)N4CCOCC4)cc3)cs2)c1	5.2µM*	3	.	-28%	-9	-8%
COc1cc(/C=N/NC(=O)c2ccoc2C)ccc1O	75%	37*	65%	-19%	59	5%
Oc1ccc(Br)cc1/C=N/n1cnc2ccccc21	3.3µM*	41*	2.3µM*	-29%	60*	7%
O=C1NCCSC1c1ccccc1 (configuration not stated)	.	.	.	4%	.	13%
O=S(=O)(c1ccccc1)N1N=C(c2ccc(O)cc2)CC1c1ccco1 (configuration not stated)	-19%	11	?	10µM*	10	0%
O=C(c1ccccc1NS(=O)(=O)c1ccc(F)cc1F)N1CCCCC1	.	.	.	2%	.	-10%
Cc1ccc(-c2cc(C(=O)NCc3cccnc3)no2)cc1	111%	53*	-1%	-8%	50*	-2%
O=[N+]([O-])c1cccc(CN2CCC(Cc3ccccc3)CC2)c1	0%	-1	6%	-24%	5	?
Cc1ccc(CN(C)C(=O)COc2ccc(S(=O)(=O)N3CCCC3)cc2[N+](=O)[O-])c(C)c1	12µM*	.	?	-5%	.	-8%
O=C(NCc1ccccc1)c1ccc(S(=O)(=O)N2CCCc3ccccc32)cc1	-29%	-2	?	13µM*	-9	-1%
Cc1ccc(C)c(S(=O)(=O)NCc2ccc(C(=O)N3CCN(c4ccccc4)CC3)cc2)c1	-13%	-1	-31%	?	-29	-29%
COC(=O)[C@H]1C[C@H](OC(=O)NCc2ccco2)[C@@]2(O)CN(S(=O)(=O)c3ccc(C)cc3)CC2[C@H]1C(=O)OC (some centres not stated)	.	.	.	.	.	2%
COc1ccc(Br)cc1S(=O)(=O)NCc1ccccn1	-2%	-1	?	3%	-14	87%
COc1ccc2cc3c(N)c(C(=O)N4CCCC4)sc3nc2c1	-22%	69*	-14%	?	101*	7%
COc1ccc(CNC(=O)CN2C(=O)NC(Cc3ccccc3)(c3ccccc3)C2=O)cc1OC (configuration not stated)	?	.	15µM*	-2%	.	-4%
N[C@H](CC(=O)O)C(=O)O	3%	.	?	.	.	.
O=C(Nc1ccnn1C1CCN(CCCc2ccccc2)CC1)c1cccc(F)c1	?	-1	22%	9%	-7	-1%
COc1ccc(C)cc1Nc1n[n+](C)c(-c2ccc(O)cc2O)s1	?	3	?	10%	-8	34%
O=C(O)c1cc(=O)c2cc(Cl)ccc2o1	34%	-2	32%	2%	-9	3%
O=c1[nH]nc(-c2ccccc2)c2ccccc12	?	4	30%	33%	-4	8%
CCN(Cc1ccncc1)C(=O)c1cc(COc2ccc(F)cc2Cl)on1	?	-3	?	-19%	-17	14%
Cc1cccc(OCc2nc(-c3nonc3N)no2)c1C	63%	56*	?	-9%	53*	36%
COc1ccc2c(c1)CC/C(=C/c1ccccn1)C2=O	58%	55*	10%	-12%	100*	-3%
CN(C)c1c2ccccc2nc2c(F)c(F)c(F)c(F)c12	-8%	33*	?	?	57	-5%
CCCCn1c(-c2ccc(OC)cc2)nc2c(=O)n(C)c(=O)[nH]c21	-12%[0.00184 µM]	-6	1.7µM*	10%	6	25%
SMILES	Pf growth 48h	CHX counter	Pf growth 96h	HCV inhibitor	Shiga toxin inh	AMA1 RON2 block
Cc1ccc(S(=O)(=O)N2CCC(C(=O)Nc3ccc(S(=O)(=O)N4CCOCC4)cc3)CC2)cc1	.	.	.	-17%	.	7%[11.6 µM]
CN(C)Cc1c(C(C)(C)O)[nH]c2ccc(C(F)(F)F)cc12	.	.	.	-13%	.	-3%
Cc1ccc(NC(=O)C2OCCc3ccccc32)cc1 (configuration not stated)	46%	40*	48%	3%	79*	10%
CCOC(=O)Nc1cc(Br)c2c(c1)OCCO2	43%	34*	?	-11%	41	-1%
CCN(Cc1cc2ccccc2[nH]c1=O)C(=O)c1cccc([N+](=O)[O-])c1	11%	0	3%	-18%	-2	-9%
CC(C)OCCCN1CC(=O)N2C(c3ccccc3)c3[nH]c4ccccc4c3C[C@H]2C1=O (some centres not stated)	9.3µM*	21*	?	23%	56*	-6%
O=C(c1n[nH]c2ccccc12)N1CCOCC1	9%	-3	15µM*	5%	-6	6%
Cn1cccc1-c1nc2ccccc2[nH]1	138%	31*	187%	11%	88*	?
Cc1ccc(/C=N/N2CCN(c3ccccc3)CC2)cc1	22%	19*	-3%	-12%	46	-26%
CC(=O)c1ccc(C(=O)N2CCCC(C(=O)c3cc(F)ccc3F)C2)s1 (configuration not stated)	-2%	-1	3%	-2%	12	-6%
Fc1ccccc1-c1cc2ccccc2cn1	84%	.	?	13%	.	1%

Screens as filed in PubChem BioAssay.
